In the library only some 2.8% were active in any assay of this set; here they are far more common.
PglD inh = inhibitors of Campylobacter jejuni PglD acetyltransferase; purified PglD enzyme, DTNB colorimetric CoA detection; inhibition, % at 12.5 µM; actives 0.098% (n = 360,000); AID 602405; in the data active = inhibition above about 16%, passing the limit was not always enough
dFosB activator = enhances mouse delta FosB homodimer DNA binding; P13346; purified delta FosB, TAMRA-CDK5 oligo fluorescence polarization; percent of positive-control signal above neutral wells; activation, % at 25 µM; actives 0.99% (n = 340,000); AID 493131;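 active = mean activation above about 17%, with every replicate also reaching it, limit read from the data, passing the limit was not always enough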
Target sequence (P13346 whole entry, looked up): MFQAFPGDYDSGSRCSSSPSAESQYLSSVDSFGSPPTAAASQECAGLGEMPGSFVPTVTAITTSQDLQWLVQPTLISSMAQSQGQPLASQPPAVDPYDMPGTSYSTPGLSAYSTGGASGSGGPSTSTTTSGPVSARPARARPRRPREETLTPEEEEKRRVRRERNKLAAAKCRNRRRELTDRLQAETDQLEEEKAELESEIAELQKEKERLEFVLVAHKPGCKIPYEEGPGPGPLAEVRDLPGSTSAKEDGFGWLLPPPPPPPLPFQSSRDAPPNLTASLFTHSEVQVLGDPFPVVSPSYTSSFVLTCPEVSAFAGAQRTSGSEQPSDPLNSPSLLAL
PvdQ inh = blocks Pseudomonas aeruginosa PvdQ acylase activity. purified PvdQ acylase, fluorescence plate reader. inhibition, % at 10 µM. actives 0.063% (n = 340,000). AID 488965; in the data active = inhibition above about 30%, passing the limit was not always enough
FGF22 binding = shifts melting point of recombinant human FGF22; Q9HCT0; recombinant FGF22 thermal shift, SYPRO orange fluorescence; percent of sucrose octasulfate shift, DMSO zero; activity (Tm shift, normalised), % at 9.99 µM; actives 1.5% (n = 340,000); AID 651658;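 active = mean Tm shift, scaled 0 neutral to 100 positive control, at about 1.3% or above, every replicate too, limit read from the data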
SIRT5 inh = blocks human SIRT5 desuccinylation of peptide. Q9NXA8. Purified SirT5, succinyl-peptide AMC, trypsin-coupled fluorescence. actives 1.1% (n = 330,000). AID 652115. inhibition, % at 15 µM; in the data active = inhibition above about 15%
Target sequence (Q9NXA8 whole entry, looked up): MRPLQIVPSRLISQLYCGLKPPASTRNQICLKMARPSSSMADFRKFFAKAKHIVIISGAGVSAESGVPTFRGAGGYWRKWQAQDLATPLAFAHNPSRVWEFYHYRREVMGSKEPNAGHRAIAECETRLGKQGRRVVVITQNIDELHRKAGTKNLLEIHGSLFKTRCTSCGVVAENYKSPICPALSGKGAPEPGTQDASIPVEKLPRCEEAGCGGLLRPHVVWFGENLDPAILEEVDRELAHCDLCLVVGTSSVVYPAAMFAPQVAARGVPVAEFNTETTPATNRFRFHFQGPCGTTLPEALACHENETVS
CDK5 inh = inhibitors of human CDK5/p35 kinase; Q00535+Q15078; Recombinant CDK5/p35, ADP-Glo luminescence, 60 min; inhibition, % at 10 µM; actives 0.01% (n = 330,000);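 active = highest replicate inhibition of at least 50% and at least 75% of replicates reaching 50%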
A number is an active result; 0 = inactive; - = no result shown; ! = a repeat was not active.

SMILES	PglD inh	dFosB activator	PvdQ inh	FGF22 binding	SIRT5 inh	CDK5 inh
CC[n+]1oc(-c2ccccc2)cc1C	-	0	0	43	0	0
CC(C)NC(=O)N1C[C@@H]2[C@H](c3ccccc31)[C@H](CO)N2Cc1ccccn1	0	-	-	-	-	-
CC(OC(=O)CC1CCCCC1)C(=O)Nc1ccc(F)cc1 (configuration not stated)	0	0	0	0	21	0
CSc1ncccc1C(=O)OC(C)C(=O)Nc1ccc2c(c1)OCCO2 (configuration not stated)	0	-	-	0	-	-
O=C(CCN1C(=O)S/C(=C\c2ccccc2)C1=O)Nc1ccc(O)cc1C(=O)O	0	0	0	-	0	-
COc1ccc(-c2ccccc2)cc1NC(=O)C1(C)CCN1C(=O)C(C)C (configuration not stated)	0	-	-	0	22.0	-
O=C(C[C@@H]1C[C@@H]2c3cc(NC(=O)CC4CC4)ccc3O[C@@H]2[C@H](CO)O1)NCc1ccccn1	0	-	-	0	0	-
COc1cccc2cc(C(=O)Nc3ccc(F)cc3)c(=Nc3ccc(C(=O)O)cc3)oc12	0	0	0	43.0	0	0
O=C(Cn1cc2c(n1)CCCCC2)NC1CCN(Cc2ccccc2)CC1	0	0	0	43	-	0
CC(C)C1C(=O)N(Cc2cn(Cc3ccco3)nn2)CCS(=O)(=O)N1Cc1ccc(-c2ccc(F)cc2)cc1 (configuration not stated)	0	-	-	0	25	-
Cc1cccc(C)c1NC(=O)Cn1c(=O)c2cccn2c2ccccc21	0	29	0	0	0	0
CCOC(=O)c1ccccc1NC1c2ccccc2C(=O)N1c1cc(C)ccn1 (configuration not stated)	0	0	0	0	0	0
Cn1cc(/C=C/c2cc[n+](C)cc2)c2cc(F)ccc21	0	0	0	-	0	0
C[C@@H]1CN([C@H](C)CO)S(=O)(=O)c2ccc(C#CC3(O)CCCC3)cc2O[C@H]1CN(C)C(=O)Nc1ccccc1	0	-	-	0	0	-
O=C(C=Cc1cccnc1)c1ccccc1	0	0	0	0	0	0
Cc1cccc(NC(=O)CSc2nnc(-c3n[nH]c4ccccc34)o2)c1	-	0	0	0	16	0
O=C(O)c1ccc(/C=N/n2cc(-c3ccccc3)[nH]c2=S)cc1	-	0	0	0	0	0
CSc1nc2ccc(NC(=O)C3=NNC(=O)CC3)cc2s1	-	0	0	43	0	0
Cc1nc(SCn2nnc3ccccc3c2=O)nc(C)c1C	0	0	0	-	-	0
O=[N+]([O-])c1ccccc1N/N=C1\CC2CC=CC12 (configuration not stated)	-	0	58.1	0	0	0
COc1cc(/C=C(\C#N)c2nc(-c3cc4ccccc4oc3=O)cs2)ccc1O	-	0	0	0	0	0
O=C(Cc1ccccc1)N[C@@H]1C=C[C@@H](CC(=O)N2CCOCC2)O[C@H]1CO	0	-	-	0	0	-
COc1ccc(C#Cc2ccc3c(c2)O[C@@H](CN(C)C(=O)Nc2cccc(OC)c2)[C@H](C)CN([C@@H](C)CO)S3(=O)=O)cc1	0	-	-	0	16.1!	-
Cc1cc(NC(=O)CSc2nnc(COc3cccc(C)c3C)n2Cc2ccco2)no1	-	0	0	0	0	0
Cc1ccc(C(=O)N/N=C/c2cccc(OC(=O)/C=C/c3ccco3)c2)cn1	-	0	0	0	24.3	0
SMILES	PglD inh	dFosB activator	PvdQ inh	FGF22 binding	SIRT5 inh	CDK5 inh
CC(C)=CC(=O)OCC(=O)Nc1ccc(SC(F)F)cc1	-	0	0	43.9	0	0
CC(=O)c1c(O)ccc2c(-c3ccccc3)cc(=O)oc12	-	0	0	-	-	0
O=C(C[C@@H]1C=C[C@@H](NS(=O)(=O)c2ccc(F)cc2)[C@@H](CO)O1)NCc1ccncn1	0	-	-	0	0	-
CCCc1nc(SCC(=O)Nc2nc3c(s2)CCCC3)c2ccccc2n1	0	0	0	0	15.9	0
C[C@@H]1CCCCO[C@@H](CN(C)CC2CCCCC2)[C@@H](C)CN([C@@H](C)CO)C(=O)c2cc(N(C)C)ccc2O1	0	-	-	0	0	-
O=C(/C=C/c1ccc(Br)cc1)NC(=S)N1CCOCC1	-	0	0	44	0	0
COc1ccc(-c2noc(CCC(=O)Nc3ccc(C)c(C)c3)n2)cc1	0	0	0	-	-	0
CCCCCCCCCCCCCCCCCCNc1ccn(C2OC(COP(=O)(O)OCC3OC(n4cc(F)c(=O)[nH]c4=O)CC3O)C(O)C2O)c(=O)n1 (configuration not stated)	-	0	0	-	35	0
C[C@@H]1CN([C@H](C)CO)C(=O)CCCn2cc(nn2)CO[C@@H]1CN(C)S(=O)(=O)c1ccc2c(c1)OCCCO2	0	-	-	0	0	-
O=C(C[C@H]1C[C@@H]2c3cc(NS(=O)(=O)c4ccc(F)cc4)ccc3O[C@@H]2[C@@H](CO)O1)NCC1CC1	0	-	-	0	-	-
O=C(CCN1C(=O)/C(=C/c2ccccc2Cl)SC1=S)NCCc1ccc(O)cc1	0	23	0	0	0	0
O=C(COc1ccccc1C(=O)O)Nc1ccc(SC(F)F)cc1	0	0	0	43.0	0	0
COc1ccc(S(=O)(=O)Nc2ccc3c(c2)C(=O)N([C@H](C)CO)C[C@H](C)[C@H](CN(C)Cc2ccc(C(F)(F)F)cc2)OCCCC[C@H](C)O3)cc1	0	-	-	0	39.3	-
COCC(=O)N1C[C@@H](C)[C@H](OC)CN(C)C(=O)c2cc(NC(=O)Nc3ccccc3)ccc2OC[C@H]1C	0	-	-	0	0	-
Cc1ccc(S(=O)(=O)N(C)C[C@H]2OCCCC[C@H](C)Oc3ccc(NS(=O)(=O)c4ccc(Cl)cc4)cc3C(=O)N([C@@H](C)CO)C[C@@H]2C)cc1	0	-	-	0	24	-
O=C(C[C@@H]1C[C@H]2c3cc(NC(=O)C4CCOCC4)ccc3O[C@H]2[C@@H](CO)O1)NCc1ccccn1	0	-	-	0	0	-
O=C(C[C@@H]1C[C@H]2c3cc(NC(=O)Nc4ccc(C(F)(F)F)cc4)ccc3O[C@H]2[C@H](CO)O1)NCc1ccc2c(c1)OCO2	0	-	-	0	27	-
COc1ccccc1-c1ccc2c(c1)O[C@H](CN(C)Cc1ccc3c(c1)OCO3)[C@H](C)CN([C@H](C)CO)S2(=O)=O	0	-	-	0	21.6	-
COc1ccc(NC(=O)Nc2ccc3c(c2)C(=O)N([C@H](C)CO)C[C@H](C)[C@@H](CN(C)C(=O)Nc2ccc(OC)cc2)OCCCC[C@@H](C)O3)cc1	0	-	-	0	0	-
O=C(NC(NC(=O)c1ccccc1)c1cccc([N+](=O)[O-])c1)c1ccccc1	0	0	0	-	-	0
CC(=O)CCC(=O)OCC(=O)Nc1ccc(SC(F)F)cc1	-	0	0	43.1	0	0
Cc1ccc(/C=C2\SC(=S)N(CCC(=O)NNC(=O)c3ccccc3O)C2=O)cc1	0	66	0	0	0	0
